# Experimental data: PubChem BioAssay AID1379 (National Center for Advancing Translational Sciences (NCATS), 2008)
# The campaign covered roughly 200,000 compounds. About 560 (0.28%) were called active. This is one part of a sample in which actives are shown more often than they occur. Values without a mark were called inactive. The call rests on the fitted dose curve; in most records, active means well fitted inhibition curve with a large enough effect; inconclusive means small, poorly fitted or top-dose-only effect; inactive means flat fitted curve, though single readings scatter.
# Biological target: Luciferin 4-monooxygenase (Photuris pensylvanica) (UniProt Q27757)
# Experiment: Counterscreen for Luciferase (Kinase-Glo TM) Inhibition; further: nearly all actives have a fitted effect of over 60% in size
# Conditions: ATP luminescence, 8 min; series mostly up to 38.3 µM; activity change, negative = inhibition: at the top concentration
# Protocol: NCGC Assay Overview: NIH Molecular Libraries Screening Centers Network [MLSCN] NIH Chemical Genomics Center [NCGC] MLSCN Grant: None Luciferase (Kinase-Glo, Promega Corporation) was assayed for its ability to generate light using ATP and luciferin as substrates. The ATP concentration in the assay (10 uM) was within the linear range of enzyme activity for the assay conditions used.
# NCGC Assay Protocol Summary: Four uL of substrate mix (final concentration, 50 mM imidazole pH 7.2, 50 mM KCl, 7 mM MgCl2, 10 uM ATP, 0.01% Tween 20, 0.05% BSA) was dispensed into white 1536 well plates. Twenty-three nL of compound was delivered by a pin tool and 2 uL of luciferase detection mix (Kinase-Glo, Promega)) was added. Following 8-minute incubation at ambient temperature, luminescence was measured by a ViewLux (Perkin Elmer) at 5 seconds exposure/plate.
# On the % scale 0 is the no-effect control and ±100 the full control effect; potency means the concentration at half of the fitted maximal effect.
SMILES,Potency,"activity change, negative = inhibition"
CC1=C2[C@@H](O)[C@H]([C@@H](C)C(=O)NCCC(C)C)CC[C@@]2(C)C=CC1=O,–,-3.8%
CC1=C(/C=C/C(C)=C/C=C/C(C)=C/C=C/C=C(C)/C=C/C=C(C)/C=C/C(=O)[C@]2(C)C[C@@H](O)CC2(C)C)C(C)(C)C[C@H](O)C1,–,inactive
COc1ccc(-c2nc3c(c4c2C[C@H](c2ccccc2)OC4)CN(C(=O)c2cccnc2)CC3)c(C)c1,–,-3.92% [at 7.66 µM]
COc1ccc(/C=C2\NC(=O)[C@@H]3Cc4ccccc4CN3C2=O)cc1,–,-1.84%
COc1nc(-c2ccc(Cl)cc2)ccc1-c1noc(-c2cccs2)n1,–,0.069%
CCCCCCCC[C@@H](O)/C=C/C=C/C=C\[C@@H](O)CCCC(=O)O,–,-0.585%
Nc1ncc(-c2cc3ccccc3oc2=O)s1,11.2 µM (active),–
O=C1C=C(c2ccccc2)CCC1,–,-0.266%
COc1ccc(-c2nc3c(c4c2C[C@H](c2ccccc2)OC4)CN(S(=O)(=O)c2c(C)noc2C)CC3)c(C)c1,–,-5.25% [at 7.66 µM]
COc1ccc(Cc2nc(-c3ccccn3)no2)cc1OC,–,1.94%
COc1cccc(/C=N\NC(=O)C2=NNC(=O)C2C)c1O (stereo not given),12.6 µM (active),–
COc1ccc(C2=Nc3cc(C)ccc3OC2)cc1,8.91 µM (active),–
COc1ccc(-c2nc3c(c4c2C[C@H](c2ccccc2)OC4)CN(C(=O)C2CC2)CC3)c(C)c1,–,-7.98% [at 7.66 µM]
COC(=O)C1=C(C(=O)OC)[C@@H]2N(C)c3ccccc3[C@@]23C[C@@H](C(=O)OC)N(S(=O)(=O)c2cccs2)C3=N1,–,-6.85% [at 7.66 µM]
Cc1ccc(-c2cn3cc([N+](=O)[O-])ccc3n2)cc1,–,-24.6%
COc1ccc(OC)c(N=Cc2c(O)[nH]c3ccccc23)c1,–,-1.78%
COc1cc(NC(=O)c2cc([N+](=O)[O-])ccc2Br)ccc1NC(=O)c1ccco1,–,1.81%
C[C@H]1Cc2c(-c3ccccc3)nc3c(c2CO1)CN(S(=O)(=O)c1ccc(Cl)c2nonc12)CC3,–,-6.5% [at 7.66 µM]
CCCCS(=O)(=O)N1C2=NC(C(=O)OC)=C(C(=O)OC)[C@@H]3N(Cc4ccccc4)c4ccccc4[C@]23C[C@H]1C(=O)OC,–,-7.24% [at 7.66 µM]
COc1ccc2c(c1)O[C@@H](c1ccc3c(c1)OCO3)[C@H](OC(=O)NCc1ccco1)C2=O,–,2.74%
C=C(C(C)=O)C(O)c1ccc([N+](=O)[O-])cc1 (stereo not given),–,2.25%
N#Cc1cccc(CS(=O)(=O)c2nnnn2-c2cc(C(F)(F)F)cc(C(F)(F)F)c2)c1,–,-0.728%
C/C(Nc1ccc2oc(=O)ccc2c1)=C1/C(=O)CC2[C@@H]1C2(C)C (stereo not given in full),–,-0.876%

SMILES,Potency,"activity change, negative = inhibition"
C=C(C(C)=O)C(O)c1cccs1 (stereo not given),–,2.74%
c1c2c(cc3sc(N4CCCCC4)nc13)OCCO2,12.6 µM (active),–
CCC1C/C(=C/c2cccs2)C(=O)/C(=C/c2cccs2)C1 (stereo not given),–,1.29%
COc1ccc(/C=C2\CCc3ccccc3C2=O)c(OC)c1OC,–,0.525%
COc1ccc(N=Cc2c(O)[nH]c3ccccc23)cc1OC,–,-4.22%
COC(=O)C1=C(C(=O)OC)[C@@H]2N(C)c3ccccc3[C@@]23C[C@@H](C(=O)OC)N(C(=O)c2ccco2)C3=N1,–,-2.48% [at 7.66 µM]
C[C@H]1Cc2c(COc3ccccc3)nc3c(c2CO1)CN(C(=O)Nc1cccc(C#N)c1)CC3,–,-0.91% [at 7.66 µM]
COC(=O)CCCC1=CC2=CC(=O)C(C)(OC(=O)c3cccs3)C(=O)C2=CN1CC1CC1 (stereo not given),–,-3.89% [at 7.66 µM]
COc1ccc(-c2cn3ccsc3n2)cc1,–,-24.5%
COc1cccc(CC(=O)N2CCc3nc(COc4ccccc4)c4c(c3C2)CO[C@@H](C)C4)c1,–,-3.82% [at 7.66 µM]
O=C(Nc1nnc(C2CC2)s1)c1ccccn1,10 µM (active),–
O=C(NCc1ccco1)O[C@@H]1C(=O)c2cc(Br)ccc2O[C@H]1c1ccc2c(c1)OCO2,–,-0.751%
CC1(OC(=O)c2ccc(Cl)nc2)C(=O)Cc2cc(-c3ccsc3)ncc2C1=O (stereo not given),–,-0.318% [at 7.66 µM]
COc1ccc(NC(=O)c2cccc(NC(=O)c3ccco3)c2)c(OC)c1,–,0.933%
NC1CCN(O)C1=O (stereo not given),–,0.152%
COc1cccc(C(=O)Nc2ccc(N3CCCC3)cc2)c1,4.47 µM (active),–
C/C=C(\C)C(=O)O[C@H]1CC(C)=C2C(=O)C=C(C)C2[C@@H]2OC(=O)[C@@](C)(OC(=O)C=C(C)C)C21 (stereo not given in full),–,-12.3%
O=C(Oc1ccccc1)c1ccc2nccnc2c1,–,5.55%
C=CCN1c2ccccc2[C@]23C[C@@H](C(=O)OC)N(S(=O)(=O)c4ccc([N+](=O)[O-])cc4)C2=NC(C(=O)OC)=C(C(=O)OC)[C@H]13,–,-1.89% [at 7.66 µM]
C=CCC(C)(O)c1ccco1 (stereo not given),–,1.24%
c1csc(-c2nc(-c3ccncc3)no2)c1,–,-13.5%
Cc1ccc(NC(=O)O[C@@H]2C(=O)c3cc(Br)ccc3O[C@H]2c2ccc3c(c2)OCO3)cc1Br,–,0.235%
